Screening results from PubChem.
Compounds with a hit are over-represented: about 4% of the library has one in this group of screens.
CCHF vOTU inh-1: blocks the CCHF virus ovarian tumor domain protease | CCHFV vOTU protease, Pep-AMC fluorescence | inhibition, % at 11.5 µM | hit rate 0.55% among 370,000 | AID 651958; note: 0% = vehicle wells with enzyme and 100% = no enzyme wells
Mtb FBA inh: inhibitors of M. tuberculosis fructose-bisphosphate aldolase | P9WQA3 | purified M. tuberculosis FBA, fluorescence read-out | inhibition, % at 1 µM | hit rate 2.3% among 360,000 | AID 588726; in the data active = inhibition above about 27%;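 note: 0% = vehicle and 100% = reference inhibitor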
Target sequence (P9WQA3 whole entry, looked up): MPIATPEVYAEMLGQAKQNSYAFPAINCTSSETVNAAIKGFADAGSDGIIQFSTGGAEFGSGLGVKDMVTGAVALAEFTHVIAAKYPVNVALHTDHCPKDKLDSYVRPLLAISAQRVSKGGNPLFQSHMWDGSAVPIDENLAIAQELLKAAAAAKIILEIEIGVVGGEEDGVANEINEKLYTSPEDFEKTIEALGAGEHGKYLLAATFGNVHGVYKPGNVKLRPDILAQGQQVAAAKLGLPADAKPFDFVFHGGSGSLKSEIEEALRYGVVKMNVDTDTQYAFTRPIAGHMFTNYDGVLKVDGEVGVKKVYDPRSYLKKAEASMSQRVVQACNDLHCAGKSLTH
Mtb bLac sens: beta-lactam sensitization of Mtb H37Rv | hit rate 0.27% among 330,000 | M. tuberculosis H37Rv growth with meropenem, percent inhibition | AID 434955 | inhibition, % at 25 µM; call rule not given here;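 note: growth measured after seven days incubation then overnight dye step; 0% = bacteria only wells and 100% = bacteria with antibiotic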
GDH-TPI counter: inhibits GDH-TPI coupling enzymes, artifact for Mtb FBA screen | GDH-TPI coupled enzyme counterscreen, NADH absorbance | inhibition, % at 4.8 µM | hit rate 1.2% among 360,000 | AID 588335;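 note: 0% = DMSO wells and 100% = wells lacking the enzyme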
MazF activator: increases E. coli MazEF RNase cleavage of RNA; FAM/BHQ RNA-DNA oligo cleavage fluorescence, 5 h; hit rate 0.32% among 350,000; AID 504720; P0AE70; activation, % at 20 µM; in the data active = activation above about 50%
Target sequence (P0AE70 whole entry, looked up): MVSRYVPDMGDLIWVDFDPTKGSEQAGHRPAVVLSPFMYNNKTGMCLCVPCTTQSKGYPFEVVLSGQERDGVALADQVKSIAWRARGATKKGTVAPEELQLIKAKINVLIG
CCHF vOTU inh-2: confirmation of CCHF virus vOTU protease inhibitors; shares compounds with CCHF vOTU inh-1; Recombinant CCHFV vOTU, Pep-AMC fluorescence; inhibition, % at 11.5 µM; hit rate 17% among 1,900; AID 686976
* marks the source's active call; other numbers are inactive results; ? = inconclusive; / = no result shown. Cut-off read from the data, not from the text of the source, unless noted: active = inhibition above about 30%; inactive = the rest.

SMILES	CCHF vOTU inh-1	Mtb FBA inh	Mtb bLac sens	GDH-TPI counter	MazF activator	CCHF vOTU inh-2
COC(=O)[C@H](CC(C)C)N(CCCc1cn(Cc2ccccc2)nn1)S(=O)(=O)c1ccccc1Br	22	/	/	/	/	/
C=CCn1c(COc2ccc(C)cc2)nnc1SCC(=O)Nc1ccc(Oc2ccccc2)cc1	11	/	/	/	/	/
O=C(/C(C=Nc1ccc(F)cc1)=C(/O)c1ccco1)C(F)(F)F	33*	-1	-4	17	-3	-6
Cc1[nH]oc(=O)c1N=Nc1c(Cl)cccc1Cl	36*	-1	68	19	3	-4
O=C(NCc1ccccc1)C(=O)c1cn(CC(=O)N2CCOCC2)c2ccccc12	35*	-1	-2	17	-21	-9
CC(COc1ccc(Cl)cc1)CN1CCC(C(O)(c2ccccc2)c2ccccc2)CC1 (stereo not given)	0	/	/	/	/	/
Cc1ccc(-n2cccc2/C=C2/C(=N)N3C(=NC2=O)SN=C3S(C)(=O)=O)cc1Cl	52*	0	-9	14	15	8
O=C1c2ccccc2[C@@H]2C[C@@H](O)[C@H](Nc3cccc4ccccc34)CCN12	54*	2	/	1	13	-21
CNC1=C(N(C(C)=O)c2ccc(Br)cc2)C(=O)c2ccccc2C1=O	93*	-6	-5	16	8	73*
Cc1ccc(NC2=C(NC(=O)c3ccccc3)C(=O)c3ccccc3C2=O)cc1Cl	51*	-6	88	12	5	42*
COC1=C(Br)C(=O)c2nc(C)ccc2C1=O	115*	-2	/	-6	5	83*
Cc1c(Cl)cnc(NC(=O)COC(=O)c2ccc([N+](=O)[O-])s2)c1Cl	74*	-5	31	12	0	74*
CCCCCCCCC(=O)NC(NC(=S)N1CCOCC1)C(Cl)(Cl)Cl (stereo not given)	36*	-3	1	1	-2	-6
COCC(=O)NCCc1ccc(S(N)(=O)=O)cc1	8	6	0	2	16	/
CC(C)(C)OC(=O)N(Cc1ccccc1)Cc1cccc(OCc2cccc(NC(=O)C3CC3)c2)c1	32*	-3	/	2	-9	-11
COC(=O)[C@]12C[C@H](CC(=O)NCc3cccc4ccccc34)C(=O)N(Cc3ccccc3)C1=C[C@H](C(C)C)O[C@@H]2C1CC1	17	/	/	/	/	/
CCc1ccc([C@@H]2CC=C(C(=O)O)[C@H](c3ccc(C)cc3)N2S(=O)(=O)c2ccc(C)cc2)cc1	32*	-1	4	-1	4	16
CC1(C(=O)NCc2cccc3ccccc23)CCN1Cc1ccc(OC(F)(F)F)cc1 (stereo not given)	34*	0	/	8	/	17
COC1=C(N)C(=O)c2nc(C)ccc2C1=O	55*	1	/	8	-3	107*
COc1ccc(C(=O)CSc2nnc(-c3cccnc3)n2-c2ccc(C)cc2)cc1	-2	/	/	/	/	/
CCN(C(=O)CSc1nnc(SC(C)C)s1)C1CCS(=O)(=O)C1 (stereo not given)	37*	-2	-1	5	3	-11
Cc1cc2cc(NC(=O)c3ccco3)ccc2[nH]1	33*	0	1	4	2	-11
Cc1ccc(S(=O)(=O)N/N=C2/CC(c3ccccc3)Oc3ccccc32)cc1[N+](=O)[O-] (stereo not given)	38*	1	18	-2	1	10
CCOc1cc(/C=C2\C(=O)N(c3ccc(C(N)=O)cc3)N=C2C)ccc1OC(=O)c1cccs1	/	1	89	-7	-9	/
Cc1ccccc1Nc1c([N+](=O)[O-])cncc1[N+](=O)[O-]	30*	-2	22	13	-26	-7
SMILES	CCHF vOTU inh-1	Mtb FBA inh	Mtb bLac sens	GDH-TPI counter	MazF activator	CCHF vOTU inh-2
Cc1noc(C)c1C(=O)N1CCC(n2nnc3ncccc32)CC1	-6	/	/	/	/	/
Cc1ccc(C2(c3ccc(C)cc3)CC2C(=O)Nc2ccc([N+](=O)[O-])cc2O)cc1 (stereo not given)	34*	-6	98	5	-3	-5
CCC(=O)N(C1=C(NC)C(=O)c2ccccc2C1=O)C(C)C	47*	-7	5	4	4	23
CN(C)c1ccc(C(=O)C=Cc2ccc([N+](=O)[O-])cc2)cc1	17	-2	/	-4	9	/
Cc1cccc2cc(C#N)c(NCCCNS(=O)(=O)c3ccc(Cl)cc3)nc12	-19	24	-3	0	-5	/
N#CC1=C(N)N2C(=C(C#N)C1c1ccccc1)Sc1ccccc12 (stereo not given)	/	/	4	/	/	/
CCOC(=O)c1c(NC(=O)COC(=O)Cn2cnc3ccccc32)sc2c1CCC(C)C2 (stereo not given)	47*	1	-6	12	-8	9
Nc1ccc2c(c1)Cc1cc(N)c(Cl)cc1-2	31*	3	/	18	13	-9
CC1CCc2cc(F)cc3c(=O)c(C(=O)O)cn1c23 (stereo not given)	32*	4	32	21	9	-9
COc1cc(/C=N/N2CCN(c3ccccc3OC)CC2)ccc1O	6	-2	-7	21	-8	/
COc1ccc2oc(C(=O)OCC(=O)Nc3ccc(N4CCOCC4)cc3)c(C)c2c1	-11	7	3	6	-5	/
c1ccc(-c2cc(-c3nnc4sc(Cc5cccs5)nn34)[nH]n2)cc1	1	/	/	/	/	/
Cc1ccc2c(c1)c1c(n2CC(O)CNC2CCCCC2)CCCC1 (stereo not given)	64*	8	4	14	29	-12
CCOc1ccc(N(CC(=O)Nc2c(C)n(C)n(-c3ccccc3)c2=O)S(=O)(=O)c2ccc3c(c2)N(C(=O)C2CCC2)CC3)cc1	0	/	/	/	/	/
Nc1c(C(=O)NC2CCCC2)c2nc3ccccc3nc2n1N	11	2	1	9	-23	/
CC(C)(C)OC(=O)N1CCCC(C(=O)Nc2cccc(C(=O)NCCCc3ccccc3)c2)C1 (stereo not given)	31*	0	/	2	7	1
CC1(C(=O)NCc2cccs2)Cc2c(-c3ccccc3)ccnc2O1 (stereo not given)	5	3	/	0	/	/
COc1cc(NC(=O)CSc2nc(C)cc(=O)[nH]2)cc(OC)c1	2	/	/	/	/	/
CCCCC(=O)Nc1cccc(-c2nc3ncccc3o2)c1C	17	16	0	7	5	/
Cc1ccc(S(=O)(=O)N2[C@@H](c3ccccc3)C(C(=O)O)=CC[C@H]2c2ccc(C(C)C)cc2)cc1	30*	-1	-1	1	-6	2
COc1ccc(N2C(=O)C(Cl)=C(Nc3ccccc3OC)C2=O)cc1	36*	-3	3	18	-2	-5
CC(=O)c1ccc(OCc2c(-c3ccccc3)nnn2CC(=O)NS(=O)(=O)c2ccc(C)cc2)cc1	6	3	/	12	/	/
O=c1cc(-c2ccccc2)oc2ccc(Br)cc12	-11	4	-3	10	-11	/
